Measured values reported in PubChem BioAssay AID1117319 (Southern Research Institute, 2015).
“And” between values parts separate entries of the source, which are not always exact repeats. Equal values may be shown once. Hit rate of the full screen: of about 260,000 compounds, about 1,500 (0.58%) were called active. Not shown: some 5% with an inconclusive outcome.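 The calls were made as follows: active = inhibition above a set limit at one or more doses, reproduced on every date tested; inconclusive = results disagree between test dates, or hit never tested in dose response; inactive = the rest.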 Only a sample is shown. Results with a measured potency or affinity are listed apart.

What follows are compounds tested against Virion infectivity factor (Human immunodeficiency virus type 1 group M subtype B (isolate BH10)) + Virion infectivity factor (Human immunodeficiency virus type 1 group M subtype B (isolate BRU/LAI)) + Virion infectivity factor (Human immunodeficiency virus type 1 group M subtype B (isolate PCV12)) + Virion infectivity factor (Human immunodeficiency virus type 1 group M subtype B (isolate HXB2)) + DNA dC->dU-editing enzyme APOBEC-3G (Homo sapiens) (UniProt P69720+P69721+P69722+P69723+Q9HC16) (assay: inhibitors of Vif binding to APOBEC3G peptide, primary screen, biochemical, TR-FRET, GST-Vif 1-94, biotin-A3G peptide, dose response retest (AID 1117319;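 also: Vif residues 1-94 fused to GST binding biotinylated APOBEC3G peptide 110-148; 0% = full assay without inhibitor and 100% = GST in place of GST-Vif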)). Settings: stronger effect = higher value.

SMILES | inhibition
CC1CCC(NC(=O)c2cc(Cl)nc3ccccc23)CC1 (configuration not stated) | -9.79% (inactive)
Cc1noc(/C=C/c2ccco2)c1S(=O)(=O)N1CCC(C(=O)N2CCc3ccccc32)CC1 | 10.8% (inactive)
Cc1noc(/C=C/c2ccco2)c1S(=O)(=O)N1CCC(C(=O)N2CCc3ccccc3C2)CC1 | 26.3% (inactive)
CCOC(=O)c1c(C)[nH]c(C(=O)CSc2nnnn2-c2ccc(C)cc2)c1C | -6.65% (inactive)
CCOc1cc(C)c(Cl)cc1S(=O)(=O)N(CC)CC | -2.91% (inactive)
CC1CCCN(S(=O)(=O)c2ccc(S(=O)(=O)NC(C)c3cccs3)cc2)C1 (configuration not stated) | -0.23% (inactive)
CCOc1ccc(NC(=O)CC(=O)Nc2ccc(OCC)cc2)cc1 | 3.52% (inactive)
COc1ccc(C(=O)NC2c3ccccc3-c3ccccc32)cc1 | 6.08% (inactive)
Cc1[nH]c2ccccc2c1Cc1nnc(SCC(N)=O)o1 | 9.95% (inactive)
C=CCSc1nnc(Cc2c(C)[nH]c3ccccc23)o1 | 12.5% (inactive)
Cc1ccc(CNC(=O)COC(=O)Cn2nc(C)c([N+](=O)[O-])c2C)cc1 | 2.03% (inactive)
NC(=S)N=Nc1c(O)[nH]c2ccc(F)cc12 | 14.4% (inactive)
Cc1ccc2[nH]c(O)c(N=NC(N)=S)c2c1 | 16.9% (inactive)
CNC(=S)NNc1nncc2ccccc12 | -3.6% (inactive)
CC(C)n1cnc2c(=S)nc[nH]c21 | 14.2% (inactive)
O=C(CSc1nnnn1-c1cccc2ccccc12)N1CCOCC1 | 10.1% (inactive)
CC(=C\c1ccccc1)/C=C1/SC(=S)N(C(C(=O)O)C(C)C)C1=O (configuration not stated) | -2.28% (inactive)
CC(/C=C1\SC(=S)N(C(C(=O)O)C(C)C)C1=O)=C\c1ccccc1 (configuration not stated) | 9.15% (inactive)
CC(C)C(C(=O)O)N1C(=O)/C(=C/c2cccn2C)SC1=S (configuration not stated) | 5.17% (inactive)
CCC(C(=O)O)N1C(=O)/C(=C/c2cccn2C)SC1=S (configuration not stated) | 21.2% (inactive)
CN(CCC#N)C(=O)COC(=O)c1ccccc1OCc1ccccc1Cl | 23.6% (inactive)
CCCCCCOc1ccc(N2C(=O)CC(N(CCc3ccc(S(N)(=O)=O)cc3)C(C)=O)C2=O)cc1 (configuration not stated) | -1.36% (inactive)
CN1/C(=C/C(=S)NC(=O)C2CCC2)C(C)(C)c2ccccc21 | 3.95% (inactive)

SMILES | inhibition
CCn1c(SCC(=O)NCc2cccs2)nnc1-c1cccs1 | 2.35% (inactive)
CCN(CC)c1ccc(NC(=O)CCS(=O)(=O)c2cccc3nsnc23)c(C)c1 | 12.7% (inactive)
O=C(CCS(=O)(=O)c1ccc(Br)cc1)Nc1ccccc1Cl | 24.5% (inactive)
Cc1ccc(S(=O)(=O)CCC(=O)Nc2ccc(Br)cc2)cc1 | 21.8% (inactive)
Cc1cccc(C)c1NC(=O)CCS(=O)(=O)c1ccc(Br)cc1 | -1.3% (inactive)
CCOc1ccc(NC(=O)CCS(=O)(=O)c2ccc(C)cc2)cc1 | -2.94% (inactive)
CCOc1ccccc1NC(=O)CCN1CCN(S(=O)(=O)c2ccc(Br)cc2)CC1 | -2.68% (inactive) and -11.1% (inactive)
Cc1cccc(NC(=O)CCS(=O)(=O)c2ccc(Br)cc2)c1 | 3.92% (inactive)
CCc1ccc(NC(=O)CCS(=O)(=O)c2ccc(Br)cc2)cc1 | 11.1% (inactive)
O=C(CN(Cc1ccc(F)cc1)C(=O)CNS(=O)(=O)c1ccccc1)NCc1ccco1 | -1.61% (inactive)
CC(=O)N1CCN(S(=O)(=O)c2ccc(Cl)cc2F)CC1 | -2.38% (inactive)
CC(C)c1nc(SCC(=O)N2CC(=O)Nc3ccccc32)c2ccccc2n1 | -15.6% (inactive)
C#CCOCCOCCOCCNc1nc(N2CCN(C(=O)[C@H](CO)n3cc([C@@H](N)C(C)C)nn3)CC2)nc(N2CCN(C(=O)[C@H](CCC(=O)O)n3cc([C@@H](N)CCCCN)nn3)CC2)n1 | 19.7% (inactive)
Cc1ccccc1-n1nc2c(c1NC(=O)c1cc3ccccc3o1)CS(=O)(=O)C2 | 0.92% (inactive)
COc1ccc(F)cc1CN1CCN(C(=O)CCC(=O)Nc2nnc(C(C)C)s2)CC1 | 1.87% (inactive)
O=C(Nc1cccc(C(F)(F)F)c1)Oc1ccccc1N1CCOCC1 | 4.5% (inactive)
Cc1ccccc1NC(=O)CCS(=O)(=O)c1ccc(Br)cc1 | 19.3% (inactive)
COc1ccc(Cl)cc1NC(=O)CCS(=O)(=O)c1ccc(C)cc1 | 0.29% (inactive)
COc1ccc([N+](=O)[O-])cc1NC(=O)CCS(=O)(=O)c1ccc(Br)cc1 | 23.2% (inactive)
COC(=O)c1ccccc1NC(=O)CCS(=O)(=O)c1ccc(Br)s1 | -6.38% (inactive)
CCNC(=O)CSc1nnc(-c2cc(-c3ccc(Cl)cc3)nc3ccccc23)o1 | -0.32% (inactive)
O=C(OCc1cn([C@H]2CN(CC3CCCCC3)[C@@H](c3ccc(Cl)cc3)C[C@@H]2O)nn1)c1ccccc1 | -2.33% (inactive)
CC1CCCCC1NC(=O)CSc1nnc(COc2ccc(Cl)cc2)o1 (configuration not stated) | 3.41% (inactive)

SMILES | inhibition
Cc1nc(-c2ccc(S(=O)(=O)Nc3ccc(Br)cc3Cl)s2)cs1 | -10.4% (inactive)
O=C(NCCCCNC(=O)C(F)(F)F)C(F)(F)F | 0.85% (inactive)
O=C(NCCCCCCCCCNC(=O)C(F)(F)F)C(F)(F)F | 3.63% (inactive)
O=C(COC(=O)CNC(=O)c1ccc(Br)o1)Nc1ccccc1OC(F)F | 6.47% (inactive)
CCOC(=O)COc1nc(-c2ccccc2)cc(-c2ccco2)c1C#N | 4.55% (inactive)
CCOC(=O)COc1nc(-c2ccc(C)cc2)cc(-c2ccco2)c1C#N | -6.28% (inactive)
Cc1cccc(CC(Cc2nc3ccccc3[nH]2)c2nc3ccccc3[nH]2)c1 (configuration not stated) | 10.6% (inactive)
Cc1ccc2c(Cl)cc(Cl)c(OCC(=O)Nc3cccc(S(N)(=O)=O)c3)c2n1 | -2.21% (inactive)
Cc1ccc(-c2cc(C(=O)N/N=C/C(Br)=C/c3ccccc3)n[nH]2)o1 | 27.2% (inactive)
O=C(N/N=C/C(Br)=C\c1ccccc1)c1ccco1 | 8.5% (inactive)
CCOc1ccc(S(=O)(=O)Nc2cccc(C(=O)N3CCN(c4ccccc4O)CC3)c2)cc1 | 4.44% (inactive)
COC(=O)/C(=N/Nc1cccc(C)c1)N1CCCc2ccccc21 | 24.9% (inactive)
COC(=O)/C(=N/Nc1ccccc1OC)N1CCCc2ccccc21 | 14.5% (inactive)
O=C(NCCc1ccccc1)C1CCN(S(=O)(=O)c2cccc3nsnc23)CC1 | -0.39% (inactive)
N#C/C(=C/c1ccc(N2CCCCCC2)o1)c1ccc(Cl)cc1 | 17.8% (inactive)
N#C/C(=C/c1ccc(N2CCCCCC2)o1)c1ccc(F)cc1 | 5.86% (inactive)
Cc1ccc(/C=C/C(=O)NCCCn2ccnc2)cc1 | -9.33% (inactive)
CC(=O)Nc1ccc(Nc2cc(N(C)C)c3nonc3c2[N+](=O)[O-])cc1 | 0.25% (inactive)
CN(C)c1cc(Nc2cccc(O)c2)c([N+](=O)[O-])c2nonc12 | -10.7% (inactive)
O=[N+]([O-])c1c(Nc2ccccn2)cc(Cl)c2nonc12 | 10.6% (inactive)
O=[N+]([O-])c1c(Nc2ccccc2O)ccc2nonc12 | 1.82% (inactive)
CC(C)CC(=O)Nc1ccnn1C1CCN(C(=O)c2ccccc2F)CC1 | -2.89% (inactive)
CCOC(=O)c1c(/N=C/N(C)C)sc(C)c1C | -7.57% (inactive)

SMILES | inhibition
O=C(CCCN1C(=O)c2ccccc2C1=O)N1CCc2ccccc2C1 | -3.95% (inactive)
CN1CCN(C(=O)CN2C(=O)CC(C)(C)S(=O)(=O)c3ccccc32)CC1 | -1.94% (inactive)
O=C(NCCc1ccccc1Cl)c1cc(COc2ccc(F)cc2F)on1 | 2.92% (inactive)
O=C(COc1ccc(-c2nnco2)cc1)Nc1ccc(F)c(Cl)c1 | -11.6% (inactive)
N=c1c(C(=O)NCc2ccco2)cc2c(=O)n3ccccc3nc2n1CCc1ccccc1 | 19.6% (inactive)
CCNC(=O)c1cc2c(=O)n3cccc(C)c3nc2n(CCc2ccccc2)c1=N | -4.24% (inactive)
CCOc1cc(N2CCOCC2)c(OCC)cc1NS(=O)(=O)c1ccc2c(c1)CC(=O)N2 | 9.5% (inactive)
CCOc1cc(N2CCOCC2)c(OCC)cc1NC(=O)C(C)C | 32.2% (inactive)
CCOc1cc(N2CCOCC2)c(OCC)cc1NC(=O)CSc1nc(N)cc(=O)[nH]1 | -6.18% (inactive)
CCOc1cc(N2CCOCC2)c(OCC)cc1NC(=O)CSc1ncccn1 | -9.38% (inactive)
CCOc1cc(N2CCOCC2)c(OCC)cc1NC(=O)C(C)(C)C | 31% (inactive)
CCN(CC)S(=O)(=O)c1ccc(N2CCOCC2)c(NS(=O)(=O)c2ccc(Cl)s2)c1 | 7% (inactive)
CC1CCCC(C)N1C(=O)COc1cccc(Oc2ccccc2)c1 (configuration not stated) | -6.13% (inactive)
O=C(Oc1cc(-c2ccccc2)no1)c1cccc(C(F)(F)F)c1 | 12% (inactive)
CCCN(CC(=O)Nc1ccccc1C)C(=O)c1ccc(C)c(S(=O)(=O)N2CCCCC2)c1 | -7.29% (inactive)
COc1ccc(C(=O)NCc2cccnc2)cc1Br | 7.76% (inactive)
CCCCN1C(=O)NC(NC(=O)c2ccco2)(C(F)(F)F)C1=O (configuration not stated) | -1.08% (inactive)
CCCCn1c(N)c(N(CC)C(=O)/C=C/c2ccco2)c(=O)[nH]c1=O | -7.61% (inactive)
COC(=O)C(=C/C=C/c1ccco1)C(=O)OC | 32.7% (inactive)
Cn1nnc(NC(=O)/C=C/c2ccco2)n1 | 11.5% (inactive)
CC1Cc2c([nH]c3ccccc23)C(=O)N1 (configuration not stated) | 0.31% (inactive)
COc1c2ccoc2c(OC(C)=O)c2oc(C)cc(=O)c12 | 0.13% (inactive)
COC(=O)Cn1cnc2c1c(=O)n(C)c(=O)n2C | 1.38% (inactive)
